Laboratory results reported in PubChem BioAssay (EPA / NIEHS).
The source made the active and inactive calls. The calls were made as follows: active = hit-call score of the fitted dose curve at least 0.9, where 1 is the maximum; inactive = score below 0.9.

assay: ATG_CRE_CIS: Attagene CIS-FACTORIAL HepG2 Assay for human cAMP Responsive Element (CRE) binding protein 3 (AID 2282926); details: HepG2 CRE cis-reporter, Attagene multiplexed mRNA; actives raise or lower the signal
Outline: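 HepG2 cells transiently transfected with cis-element-driven multiple reporter transcription units; CRE reporter mRNA measured 24 h after dosing by RT-PCR, 6-FAM labelling, HpaI digestion and capillary electrophoresis. Bidirectional fit versus DMSO baseline.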

outcome, inactive:
C=Cc1ccc(O)c(OC)c1
CCCCCCCCCC=CCC1CC(=O)OC1=O (stereo not drawn)
CC(C)C=O
C[C@]12CC[C@@H]3c4ccc(O)cc4CC[C@H]3[C@@H]1C[C@@H](O)[C@@H]2O
c1cc2cccc3c4cccc5cccc(c(c1)c23)c54
CC(C)(c1ccc(Oc2ccc(N)cc2)cc1)c1ccc(Oc2ccc(N)cc2)cc1
Oc1cc2ccccc2cc1O
O=C1OC2(c3ccccc31)c1cc(I)c(O)c(I)c1Oc1c2cc(I)c(O)c1I
NCc1cccc(CN)c1
O=CC(F)(F)C(F)(F)C(F)(F)C(F)F
CCN(CC)CC
Clc1ccc(Nc2nnc(Cc3ccncc3)c3ccccc23)cc1
FCOC(C(F)(F)F)C(F)(F)F
CCO[Si](C)(C)OCC
O=C(O)CCC(F)(F)C(F)(F)C(F)(F)C(F)(F)C(F)(F)C(F)(F)F
C=CC(=C)CC/C=C(\C)CCC=C(C)C
COc1cccc(O)c1
Cc1cncc(C)c1
COc1cc(OC)nc(NC(=O)NS(=O)(=O)Nc2ccccc2C(=O)N(C)C)n1
FC1(F)C=CC(F)(F)C1(F)F
Cc1ccccc1OCC(=O)O
O=C1OC(=O)c2cc(-c3ccc4c(c3)C(=O)OC4=O)ccc21
COC(=O)C(F)(F)C(F)(F)C(F)(F)F
Brc1cc(Br)c(Oc2c(Br)cc(Br)c(Br)c2Br)cc1Br
CCCCCCCCCCCC
C=CC(=O)OCCC(F)(F)C(F)(F)C(F)(F)C(F)(F)C(F)(F)C(F)(F)C(F)(F)C(F)(F)F
Cc1ccccc1C(OCCN(C)C)c1ccccc1 (stereo not drawn)
FC(F)(F)C(F)(F)C(F)(F)Br
C[N+](C)(CCCNS(=O)(=O)CCC(F)(F)C(F)(F)C(F)(F)C(F)(F)C(F)(F)C(F)(F)F)CC(=O)[O-]
COCC1CCC(CO)CC1 (stereo not drawn)
CCCCC(CC)C(=O)OCCOCCOCCOCCOC(=O)C(CC)CCCC (stereo not drawn)
O=C(O)CCC(F)(F)C(F)(F)C(F)(F)C(F)(F)C(F)(F)F
CCC1CO1 (stereo not drawn)
CC(C)CCOCCC(C)C
O=C(Nc1cccc([N+](=O)[O-])c1)c1cc2ccccc2cc1O
CCCCCC(C)OC(=O)COc1ccc(Cl)c2cccnc12 (stereo not drawn)
Cc1ccc(S(=O)(=O)O)cc1
c1ccc2c(c1)CCC2
